# Laboratory results reported in PubChem BioAssay (NCATS).
# Records with an inconclusive call do not appear. A number with no mark means an inactive call. Calls come from the whole dose curve; as a rule, active = well fitted curve in the direction sought with a large enough effect; inconclusive = small, poorly fitted or top-dose-only effect, or another doubt; inactive = no such curve, though single readings can be large or run the other way.
# Test: qHTS Assay for Identifying Gametocytocidal Compounds (AID 743244);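 note: actives lower the fluorescent signal which means gametocytes are killed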
# Details: P. falciparum 3D7 stage III-V gametocytes, alamarBlue, 72 h; max response: active compounds read low
# Method in brief: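 3D7 gametocytes, stages III–V, 20,000/well; cpd 72 h, 37 °C/5% CO2; + alamarBlue 24 h; fluor. Ex 525/Em 598.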
# % is set by controls: 0 for no effect and ±100 for the full control effect.
row,SMILES,max response [%]
1,CCCC(=O)O,-0.429
2,CC1C(=O)CC2C3(C)CCC2(C(C)C(=O)O)C(=O)C13 (centres undefined),-7.97
3,NC(N)=NCC1COC2(CCCCC2)O1 (centres undefined),9.74
4,COc1ccc(C[C@H](C)NC[C@@H](O)c2ccc(O)c(NC=O)c2)cc1,-5.27
5,c1ccc2cc(C3=NCCN3)ccc2c1,5.29
6,CN1CCC(OC(=O)C(Oc2ccc(Cl)cc2)Oc2ccc(Cl)cc2)CC1,32.5
7,C=C1[C@@H]2CC[C@@H](C2)C1(C)C,-12.4
8,COc1cc(C)c(/C=C/C(C)=C/C=C/C(C)=C/C(=O)O)c(C)c1C,1.95
9,CC(=O)NCCCS(=O)(=O)O,7.56
